Assay outcomes (PubChem BioAssay)
An excerpt weighted towards active compounds, which were near 6.9% of everything screened.
MCF10A rereplic: induces DNA re-replication in MCF 10a normal breast cells | MCF 10A DNA re-replication, Hoechst nuclear intensity, 48 h | Potency, µM (titrated, usually from 46.1 µM), inactives show at the highest dose activity, positive = re-replication, most hits filed as activators | actives 2.9% (n = 350,000) | AID 624296; further: potency means the concentration at half of the fitted maximal effect; % of control where 0% means no effect; nearly all actives have a fitted effect of over 50% in size
SW480 rereplic: DNA re-replication induction in SW480 cells | SW480 DNA re-replication, Hoechst DNA content imaging, 48 h | Potency, µM (highest dose often 46.1 µM), for the others: top-dose re-replication activation, most hits filed as activators | actives 1.8% (n = 340,000) | AID 624297; further: potency means the concentration at half of the fitted maximal effect; % of control where 0% means no effect; nearly all actives have a fitted effect of over 55% in size
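Image-based DNA-content assay: after two days of treatment, nuclei were labelled with the DNA dye Hoechst and imaged, and hits were compounds raising the count of nuclei showing high fluorescence intensity.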
IL-1B inflam inh: blocks inflammasome-driven IL-1 beta release | THP-1 LPS/ATP IL-1B secretion, AlphaLISA, 16 h; hits give low values | activity change, % at 57.5 µM | actives 4.7% (n = 360,000) | AID 743279; in the data active means activity change below about -50%; inconclusive means mostly about -30% to -49%; further: on the % scale 0 is the no-effect control and ±100 the full control effect
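Secreted IL-1B measured by AlphaLISA bead assay after 16 h compound exposure of THP-1 cells; compounds (final up to 57.5 uM) added 1 h before LPS (250 ng/mL) and ATP (1.25 mM) stimulation; lower signal means less secretion.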
Giardia kill: Giardia lamblia killing. actives 0.15% (n = 340,000). activity change, % at 7.66 µM, hits read low. AID 540267. Giardia lamblia trophozoite viability; in the data active means activity change below about -80%; inconclusive means between about -30% and that limit;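 further: parasites exposed to compound for two days anaerobically before the ATP read; on the % scale 0 is the no-effect control and ±100 the full control effect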
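Trophozoite viability was measured as ATP-dependent luminescence, read 15-30 min after reagent addition. Before that, parasites at 100 cells/well were exposed to compounds for 48 h, anaerobically, at 37 deg C.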
Vif-A3G inh: Vif-A3G binding inhibition | Q9HC16 | HeLa A3G-eYFP + Vif (tagged APOBEC3G with the HIV-1 protein that degrades it), YFP fluorescence, overnight | Potency, µM (series often up to 46.1 µM), for inactives: top-dose activity, negative = active, most hits filed as inhibitors | actives 0.076% (n = 410,000) | AID 602310; further: potency means the concentration at half of the fitted maximal effect; on the % scale 0 is the no-effect control and ±100 the full control effect; nearly all actives have a fitted effect of over 60% in size
Target sequence (Q9HC16 whole entry, looked up): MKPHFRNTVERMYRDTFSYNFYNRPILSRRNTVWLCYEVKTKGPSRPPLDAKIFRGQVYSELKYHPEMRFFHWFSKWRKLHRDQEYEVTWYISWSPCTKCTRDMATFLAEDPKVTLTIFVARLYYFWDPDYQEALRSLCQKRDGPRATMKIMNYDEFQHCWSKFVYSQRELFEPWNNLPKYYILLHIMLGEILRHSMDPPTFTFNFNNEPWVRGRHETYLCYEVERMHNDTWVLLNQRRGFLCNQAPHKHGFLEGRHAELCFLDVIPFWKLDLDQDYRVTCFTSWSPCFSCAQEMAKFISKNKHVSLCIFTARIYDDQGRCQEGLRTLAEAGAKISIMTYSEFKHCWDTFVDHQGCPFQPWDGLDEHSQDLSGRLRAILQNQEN
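HeLa cells stably expressing Vif and C-terminally eYFP-tagged A3G, seeded overnight at 37 deg C, then exposed to compound by pintool overnight at 37 deg C. Rise in yellow fluorescence (Ex 488/Em 500-530, Acumen) marks blocked Vif-driven A3G degradation.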
Vif-A3F inh: inhibitors of Vif-A3F interaction | Potency, µM (titrated, usually from 46.1 µM), for inactives: at the top dose activity, negative = active | HeLa A3F-eYFP + Vif (tagged APOBEC3F with the HIV-1 protein that degrades it), YFP fluorescence increase | actives 0.2% (n = 390,000) | AID 602313; further: potency means the concentration at half of the fitted maximal effect; % of control where 0% means no effect; nearly all actives have a fitted effect of over 65% in size
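HeLa cells stably expressing A3F-eYFP plus Vif, plated and incubated overnight at 37 deg C, then exposed to compounds overnight at 37 deg C. Blocked degradation read as raised yellow fluorescence (Ex 488/Em 500-530).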
Starred values were filed as active, the others as inactive; ? = inconclusive; . = no result given; ! = not confirmed by another sample; [ ] = remark or other dose. Unless noted, the call rests on the fitted dose curve; in most records, active means well fitted curve in the direction sought with a large enough effect; inconclusive means small, poorly fitted or top-dose-only effect, or another doubt; inactive means no such curve, though single readings can be large; an effect the other way counts as inactive or inconclusive.

SMILES	MCF10A rereplic	SW480 rereplic	IL-1B inflam inh	Giardia kill	Vif-A3G inh	Vif-A3F inh
CCOc1ccccc1NC(=O)c1c(NC(=O)Cc2ccc(OC)cc2)sc2c1CCC2	.	.	.	.	-14%	0%
O=C(C1=C[C@@H](c2csc3ccccc23)C[C@@H](OCc2ccc(CO)cc2)O1)N1CCN(Cc2ccccc2)CC1	9%	-2%	-60*	-16	0%	-29%
Cc1cc(Nc2ccc(Cl)cc2)n2cnnc2n1	.	.	.	.	1%	0%
Oc1ccc(C(c2nnnn2CCc2ccccc2)N2CCN(c3nc4ccccc4s3)CC2)cc1 (stereo not given)	1%	2%	-50*	-4	2%	-5%
COCc1[nH]nc2c1C(c1ccc(F)cc1F)C(C#N)=C(N)O2 (stereo not given)	1%	-1%	?	0	-4%	-6%
O=c1oc(-c2ccc([N+](=O)[O-])cc2)nc2ccccc12	3%	?	-7	-9	-2%	2%
CC1=NOC(=O)/C1=C\c1ccc(-c2ccc(Br)cc2C(=O)O)o1	13%	-1%	17	-11	-6%	-7%
O=C(c1ccc(NS(=O)(=O)c2ccc(F)cc2)cc1)N1CCCCC1	3%	-3%	-13	-12	0%	-2%
COC(=O)c1cc(C(=O)NCc2ccc3c(c2)OCO3)cc([N+](=O)[O-])c1	-5%	-2%	-55*	6	0%	-8%
c1ccc(CN=C2NN=C(c3ccccc3)CS2)cc1	6%	1%	-67*	2	1%	-22%
COc1cc(C(=O)/C=C/c2cccnc2)ccc1O	5.8µM*	16µM*	-99*	-14	?	13%
Cc1cc(NC(=O)Nc2nnc(N3CCCCC3)s2)ccc1Br	.	.	.	.	-1%	1%
COc1cc2c(cc1OC)CN(C(=O)c1ccc3nc[nH]c3c1)CC2	8.2µM*	5.8µM*	68	3	?	-5%
CCc1nnc2c3ccccc3nc(Nc3ccc(F)c(Cl)c3)n12	.	.	.	.	-3%	1%
O=S(Cc1ccc(Br)cc1)Cc1nnc(SCc2ccc(Cl)cc2)n1-c1ccccc1 (stereo not given)	?	-4%	-68*	2	-18%	-18%
O=C(/C=C/c1c(Cl)cccc1Cl)N1CCOCC1	-1%	-9%	-6	-18	-1%	3%
CCCC[C@@H]1CCCO[C@@](C(=O)NCc2ccccc2)(C(F)(F)F)C1	.	.	.	26	1%	.
CNCc1ccccc1Sc1cccc(O)c1	9%	0%	?	10	0%	-20%
Oc1cccc(Nc2ncnc3sc4c(c23)CCCC4)c1	.	.	.	.	-5%	11%
O=[N+]([O-])c1cccc(/C=N/Nc2cc(N3CCOCC3)ncn2)c1	-3%	-16%	-68*	-7	-4%	-25%
COc1ccc2cc(C(c3nnnn3CCc3ccccc3)N3CCCC(C)C3)c(=O)[nH]c2c1 (stereo not given)	-37%	9%	-85*	3	0%	-1%
CCCc1cc(C(=O)N(C)CC(=O)Nc2ccc(OCC)c(OCC)c2)sc1C	0.46µM*	-10%	-13	37	-1%	6%
COc1ccc(/C=C2\SC(=O)NC2=S)cc1OC	?	-16%	-74*	-7	-23%	?
COc1ccc(C(=O)/C=C2/C(=O)Nc3ccccc32)c(OC)c1	23µM*	?	-101*	-7	-27%	-9%
Cc1ccc(-n2cc(C(=O)OCc3ccc(F)c(F)c3)c3ccccc3c2=O)cc1	.	.	.	.	-2%	0%
SMILES	MCF10A rereplic	SW480 rereplic	IL-1B inflam inh	Giardia kill	Vif-A3G inh	Vif-A3F inh
NC(=S)NN=C1CSSC1	.	.	-100*	.	?	-9%
COc1ccc2c(c1)C(=O)C(=O)N2CC1COc2ccccc2O1 (stereo not given)	?	?	-11	-13	-8%	?
O=C(NCc1cccs1)C1CC(c2ccc(Cl)cc2)=NO1 (stereo not given)	9.2µM*	?	4	-3	-21%	?
C=C1C(=O)O[C@H]2C[C@H]1[C@@H](OC(C)=O)C/C(C)=C/CC/C(C)=C\CC[C@]2(C)O	?	23µM*	-113*	6	-23%	-1%
CCC(=O)N1CCc2cc(Br)cc(S(=O)(=O)CCC(=O)NCc3ccc(F)cc3)c21	.	.	.	.	-4%	2%
Nc1nc(SCc2ccccc2)cc(SCc2ccccc2)n1	8.2µM*	8%	-23	16	4%	-9%
COc1ccc2[nH]c3c(c2c1)CCN1C(=O)C(CC(=O)NCC24CC5CC(CC(C5)C2)C4)C[C@H](C(=O)N2CCOCC2)[C@@]31CCC1CCCC1 (stereo not given in full)	-22%	15%	-62*	14	0%	7%
CC(=O)c1cccc(Nc2nc(-c3ccccc3)cs2)c1	?	-13%	-1	7	-4%	-13%
O=C(O)c1cc(S(=O)(=O)N(Cc2ccccc2)c2ccc(Cl)cc2)ccc1Cl	21µM*	?	-27	-9	-5%	5%
Cc1c(C(=O)N2CC[C@@H](N3CCC(O)CC3)[C@H](O)C2)[nH]c2ccc(Cl)cc12	13%	-1%	-54*	-16	-1%	1%
CCOC(=O)[C@H]1[C@H]2COc3ccc(OC)cc3[C@@H]2N2C(=O)c3cc(OC)c(OC)cc3NC(=O)[C@@]12C	?	-1%	-55*	0	0%	0%
Cc1nc2ccccc2c(=O)n1/N=C/c1c(O)ccc2ccccc12	13%	2.9µM*	57	-20	-3%	-15%
O=C(COc1cccc(Cl)c1)Nc1ccccc1N1CCCCC1	18µM*	6%	29	11	-9%	0%
CC1(C(=O)NCc2ccccc2Br)CCN1Cc1ccccc1OC(F)F (stereo not given)	.	.	-54*	.	-2%	.
S=C(NCCCc1cnc[nH]1)NCCCN(Cc1ccc(Cl)cc1)c1ncc(Br)cn1	.	.	.	9	-20%	.
CCCCCc1cc(=O)oc2c(C(CCN3CCCC3)c3ccc4c(c3)OCO4)c(OC)cc(OC)c12 (stereo not given)	.	.	.	-1	-12%	.
Cc1ccc(/C=N/NC(=O)c2nnn(-c3nonc3N)c2CSc2ccccc2)s1	21µM*	13µM*	11	0	2%	-6%
CCC(C)Sc1ccc(-c2nc3cc(C)ccn3c2NC2CCCCC2)cc1 (stereo not given)	?	?	-66*!	-14	?	11µM*
CN(C(=O)/C=C/c1ccccc1)C1CCCCC1	0%	-20%	-51*	-1	-7%	5%
